High-throughput results as filed in PubChem BioAssay.
CYP2C19 act: increases human CYP2C19 enzyme activity; 96,000 tested, under 10 active; activation factor at 5 µM; P33261; recombinant CYP2C19, luciferin-H EGE luminescence; hits give high values; 0 = fully inhibited enzyme, 1 = untreated enzyme;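 active = activation factor of at least 2 at 5 µM in the primary screen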;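 note: 0 = wells with 2.5 mM tranylcypromine and 1 = vehicle-only wells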
CYP2C9 inhib: blocks human cytochrome P450 2C9; 96,000 tested, 20% active; CYP2C9 Supersomes, luciferin-H conversion, luminescence; P11712; inhibition, % at 5 µM;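 active = blocking of liver enzyme CYP2C9 beyond about 50% at 5 µM, limit read from the data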
Target sequence (P11712 whole entry, looked up): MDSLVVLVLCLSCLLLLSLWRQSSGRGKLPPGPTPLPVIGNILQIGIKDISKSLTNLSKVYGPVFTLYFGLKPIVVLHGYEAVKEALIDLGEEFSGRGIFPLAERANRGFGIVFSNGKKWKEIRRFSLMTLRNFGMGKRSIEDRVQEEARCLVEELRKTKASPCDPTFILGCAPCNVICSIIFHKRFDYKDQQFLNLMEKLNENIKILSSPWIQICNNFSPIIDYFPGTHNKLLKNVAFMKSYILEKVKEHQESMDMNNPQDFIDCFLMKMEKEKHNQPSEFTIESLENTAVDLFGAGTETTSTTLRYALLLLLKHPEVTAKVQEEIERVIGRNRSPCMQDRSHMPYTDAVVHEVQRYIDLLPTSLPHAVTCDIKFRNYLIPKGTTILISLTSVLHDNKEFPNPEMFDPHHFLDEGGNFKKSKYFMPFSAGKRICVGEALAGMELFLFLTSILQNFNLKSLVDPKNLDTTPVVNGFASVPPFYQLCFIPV
D1 mod: allosteric modulators of human D1 dopamine receptor; HEK293 D1, CRE-luciferase, dopamine EC30 potentiation; actives deviate in either direction; B-score at 10 µM; AID 641; 58,000 tested, 5.9% active; P21728;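 active = luminescence count or its row- and column-corrected plate score outside the 99.7% band of the plate's sample wells, on either side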
hDAT+cocaine: changed human dopamine transporter uptake under cocaine IC80; Q01959; LLC-PK1 hDAT cells, [14C]-dopamine uptake with cocaine IC80; actives deviate in either direction; B-score at 10 µM; 110,000 tested, 1.3% active; AID 449768;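 active = Z score or B-score, a plate-position-corrected score, falls beyond the plate's 99.7% confidence bounds, in either direction; inactive = both scores lie inside the 99.7% bounds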;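 note: scored against the spread of the other compound wells on the same plate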
CYP2C9 activ: activators of human CYP2C9 | P11712 | recombinant CYP2C9, luciferin-H conversion, luminescence; hits give high values; factor 1 = untreated enzyme, 0 = blocked | 96,000 tested, 1.4% active | activation factor at 5 µM;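 active = activation factor of 2 or more for CYP2C9 at a 5 µM dose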;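 note: 0 = sulfaphenazole-blocked wells and 1 = vehicle-only wells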
CYP2C19 inhib: human CYP2C19 inhibition; 96,000 tested, 21% active; P33261; inhibition, % at 5 µM; CYP2C19 Supersomes, luciferin-H EGE luminescence, 30 min;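 active = CYP2C19 inhibition above a set limit at 5 µM in the primary screen, cut at about 50% in these data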;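 note: plate controls were negative control wells for no effect and 2.5 mM tranylcypromine positive control for full effect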
Starred values were filed as active, the others as inactive; . = not tested or not shown. This is a sample that favours compounds with a hit; in the whole collection about 28% have one here.

SMILES	CYP2C19 act	CYP2C9 inhib	D1 mod	hDAT+cocaine	CYP2C9 activ	CYP2C19 inhib
Cc1ccc(NC(=O)CCN2CCN(C/C=C/c3ccccc3)CC2)cc1	0.8	13	.	-0.51	0.9	16
O=C(CSc1nnnn1C1CCCCC1)NCc1ccc2c(c1)OCO2	0.1	92*	-0.5	0.88	0.1	92*
Cc1c(C(=O)NNc2cc(=O)n(C)c(=O)n2C)cccc1[N+](=O)[O-]	.	.	.	-1.5	.	.
O=C(CCCSc1nc(-c2ccco2)cc(C(F)(F)F)n1)NCC1CCCO1 (configuration not stated)	.	.	.	-0.45	.	.
CCNC(=O)NC(=O)CSc1ccc(NC(C)=O)cc1	1	0	-0.27	-0.12	1	-2
Cn1c(=O)c2c(nc(OCC3COC(C)(C)O3)n2Cc2ccccc2F)n(C)c1=O (configuration not stated)	0.9	26	0.81	0.013	0.7	9
Cc1ccc(S(=O)(=O)Cn2cnnn2)cc1	0.9	3	.	-0.11	1	10
C=CCN1C(=O)/C(=C2/Sc3ccccc3N2CCCS(=O)(=O)O)SC1=S	0.9	60*	0.19	-0.88	0.4	14
CC1CCCC(C)N1C(=O)CSc1nc(N)c(-c2ccccc2)c(=O)[nH]1 (configuration not stated)	1.2	-8	.	0.89	1.1	-19
COC(=O)[C@@]1(Cc2ccccc2)[C@@H]2C(=CC(=O)[C@H]2CC(=O)C(=O)N(C)C)CN1C(=O)c1ccccc1	.	.	.	-0.31	.	.
CCSc1nc(N2CCOCC2)c2c(c1C#N)CC(C)(C)N(C)C2	0.5	87*	.	-0.56	0.1	51*
CCOC(=O)N1CCC(NC(=O)c2cc3c(-c4ccc(OC)c(OC)c4)nn(C)c3s2)CC1	0.6	42	-2.4	-0.52	0.6	36
CCN1CCN(c2cc(C)c3cc(NC(=O)c4cnccn4)ccc3n2)CC1	0.9	-9	-0.35	-0.28	1.1	5
Cc1ccc(-n2nc(C)c3c2OC(N)=C(C#N)C3c2ccco2)cc1 (configuration not stated)	0.8	37	0.37	0.46	0.6	18
CCn1c(SCc2nc3ccccc3s2)nnc1-c1cccs1	0	54*	0.075	1.3	0.5	98*
Cc1cc2nc(-c3ccc(SCc4ccccc4C#N)nc3)[nH]c2cc1C	0.7	34	.	1.5	0.7	34
COc1cccc(C2NC(=O)c3ccccc3O2)c1OC (configuration not stated)	0.1	30	-0.92	-0.4	0.7	86*
CCn1cc(C(=O)N2CCOCC2)c(=O)c2cc(S(=O)(=O)N(C)C3CCCCC3)ccc21	1.2	-7	0.48	-0.3	1.1	-23
COc1ccc(OC)c(S(=O)(=O)n2cnc3cc(C)c(C)cc32)c1	0	87*	2.8	0.47	0.1	98*
COc1ccc(OCCCC(=O)N2CCCc3ccccc32)cc1	0	83*	0.49	0.2	0.2	98*
COc1ccc(CCNC(=O)CN(c2ccc(C)cc2)S(=O)(=O)c2c(C)noc2C)cc1OC	0.1	40	1.2	1.3	0.6	92*
CCn1c(NC(=O)Nc2ccccc2OC)nc2ccccc21	0.9	0	.	0.64	1	13
CCO[C@@H]1OC(C(=O)NC2CC2)=C[C@H](c2ccc(Br)cc2)[C@H]1CCCO	.	.	.	0.65	.	.
COc1ccc(OC)c(-n2c(C)ccc2-c2ccc(S(C)(=O)=O)cc2)c1	0	98*	.	0.59	0	96*
CC(NC(=O)C1CCCN(S(=O)(=O)c2cnc[nH]2)C1)c1ccccc1 (configuration not stated)	0.3	74*	-0.029	-0.13	0.3	70*
SMILES	CYP2C19 act	CYP2C9 inhib	D1 mod	hDAT+cocaine	CYP2C9 activ	CYP2C19 inhib
CC1(C)CC(=O)CC(=Nc2ccc3[nH]c(=O)[nH]c3c2)C1	1	3	.	0.24	1	1
COc1ccc(OC)c2c(C)cc(N3CCN(C(=O)c4ccc(Cl)cc4)CC3)nc12	0.6	56*	.	-0.13	0.4	40
CC(=O)N1CCc2cc(S(=O)(=O)NC(Cc3ccccc3)C(=O)NC3CCCCCC3)ccc21 (configuration not stated)	0.7	53*	.	1.1	0.5	35
CC1(C)CC(=O)C(C(c2cccnc2)C2C(=O)CC(C)(C)CC2=O)C(=O)C1	1.2	4	-5.5*	0.73	1	-20
O=C(c1csc2c1CCCC2)n1cccn1	.	.	0.3	.	.	.
Cc1cc(C)c(C(=O)c2ccc(C(=O)N(C(C)C)C(C)C)cc2)c(C)c1	0.1	82*	.	0.42	0.2	86*
O=C(NCCc1ccncc1)C12CC3CC(CC(C3)C1)C2	0.1	25	.	-0.98	0.8	94*
NC(=O)c1ccccc1NS(=O)(=O)Cc1ccccc1	0.5	-295	0.14	-1.6	4*	50
CCOC(=O)Nc1ccc(S(=O)(=O)Nc2nccc(C)n2)cc1	1.1	24	0.75	-0.73	0.8	-9
COC(=O)C1N[C@@H]([C@@H](NC(=O)COc2ccccc2)C(=O)Nc2ccc(OC)cc2)SC1(C)C (some centres not stated)	.	.	.	0.83	.	.
CCCc1nc(SCC(=O)c2ccccc2)c2c(=O)n(C)c(=O)n(C)c2n1	1	86*	.	-0.52	0.1	3
O=C(CCCCCn1c(=O)[nH]c2ccsc2c1=O)NCc1ccc2c(c1)OCO2	0.7	63*	.	0.017	0.4	32
CC(C)OP(=O)(OC(C)C)C(NC(=O)c1cccc([N+](=O)[O-])c1)C(N)=O (configuration not stated)	0.9	18	.	0.33	0.8	6
COc1ccccc1C(=O)NC1CCCCCCC1	.	.	.	1.4	.	.
O=C(c1cc(-c2ccncc2)nc2ccccc12)N1CCN(c2ccccn2)CC1	0.6	85*	-0.24	1.7	0.1	39
CCCCN(CC)S(=O)(=O)c1ccccc1	0.2	-12	.	-0.25	1.1	81*
CCOC(=O)c1cnc(SC)nc1Oc1cccc(NC(=O)c2cccc(Cl)c2Cl)c1	0.9	74*	.	1.5	0.3	14
O=C(COc1ncnc2c(Cl)cc(Cl)cc12)NCCC1=CCCCC1	0.6	17	.	0.09	0.8	39
CC(C)Cn1c(=O)c(C(=O)Nc2ccncc2)c(O)c2ccccc21	.	.	3.4	.	.	.
Cc1ccc(N2C(=S)N=C(Nc3ccccc3C)C23CCOC(C)(C)C3)cc1 (configuration not stated)	0.7	51*	.	-1.8	0.5	33
CC(=O)c1c(C(C)=O)c(C)n(NC(=O)c2ccncc2)c1C	0.1	45	.	1.3	0.6	89*
